# HTR5A ag ctr = HTR5A agonists in luminescence cell assay, primary screen, counter-screen for OPRM1-OPRD1 heterodimer agonist project, full-deck HTS. activation, % at 9.3 µM. cell-based. AID 504692, 2011. 340,000 compounds, 0.61% hits. 5-hydroxytryptamine receptor 5A (Homo sapiens), P47898; in the data active means activation mostly above about 9.5%, no sharp cut-off; inactive means mostly below about 7.6%
# HTR5A inv ctr = HTR5A inverse agonists in luminescence cell assay, primary screen, counter-screen for OPRM1-OPRD1 heterodimer inverse agonist project, full-deck HTS | 5-hydroxytryptamine receptor 5A (Homo sapiens), P47898 | HTR5A cell line, inverse agonism | 340,000 compounds, 0.083% hits | inhibition, % at 9.3 µM; in the data active means inhibition mostly above about 23%, no sharp cut-off; inactive means mostly below about 18%
# MOR-DOR inv ag = inverse agonists of MOR-DOR heterodimerization, primary screen, cell-based, luminescence. AID 504357, 2011. cell-based MOR-DOR heterodimer luminescence, inverse agonism. 340,000 compounds, 0.21% hits. inhibition, % at 9.3 µM; in the data active means inhibition above about 22%, passing the limit was not always enough
# Target sequence (P35372 whole entry, looked up): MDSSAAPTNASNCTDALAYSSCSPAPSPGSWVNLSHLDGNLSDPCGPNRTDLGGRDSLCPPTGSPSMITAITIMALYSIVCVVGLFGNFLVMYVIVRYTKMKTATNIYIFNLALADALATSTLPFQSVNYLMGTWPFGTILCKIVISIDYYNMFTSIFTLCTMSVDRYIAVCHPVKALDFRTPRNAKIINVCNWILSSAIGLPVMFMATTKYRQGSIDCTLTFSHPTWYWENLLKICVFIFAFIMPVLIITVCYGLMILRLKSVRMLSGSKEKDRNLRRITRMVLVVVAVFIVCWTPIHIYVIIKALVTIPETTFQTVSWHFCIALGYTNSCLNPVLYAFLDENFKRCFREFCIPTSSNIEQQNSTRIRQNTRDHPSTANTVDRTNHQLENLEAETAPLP
# Target sequence (P41143 whole entry, looked up): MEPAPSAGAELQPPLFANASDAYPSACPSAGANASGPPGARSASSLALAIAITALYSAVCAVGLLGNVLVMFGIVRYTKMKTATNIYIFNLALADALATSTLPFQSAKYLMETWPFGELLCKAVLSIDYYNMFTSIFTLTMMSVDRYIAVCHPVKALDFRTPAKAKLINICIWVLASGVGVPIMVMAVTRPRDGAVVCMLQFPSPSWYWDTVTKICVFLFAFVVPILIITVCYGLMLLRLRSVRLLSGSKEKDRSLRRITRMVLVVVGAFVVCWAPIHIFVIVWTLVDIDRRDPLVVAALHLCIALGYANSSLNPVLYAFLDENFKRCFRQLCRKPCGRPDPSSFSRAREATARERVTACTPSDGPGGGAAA
# OPRM1-OPRD1 ag = agonists of OPRM1-OPRD1 heterodimerization, primary screen, cell-based, luminescence | Mu-type opioid receptor (Homo sapiens) + Delta-type opioid receptor (Homo sapiens), … | cells | activation, % at 9.3 µM | 340,000 compounds, 0.3% hits | AID 504326, 2011; in the data active means activation above about 18%
# A number is an active result; - = inactive. Hits are enriched below; roughly 1.1% of the tested compounds scored in any of these assays.
SMILES,HTR5A ag ctr,HTR5A inv ctr,MOR-DOR inv ag,OPRM1-OPRD1 ag
O=C(Nc1cccc(-c2cnc3ccccc3n2)c1)c1ccccc1,-,-,-,-
CCOC(=O)C1(CCOC)CCN(Cc2ccc(COC)o2)CC1,12,-,-,-
CC(=O)Nc1ccc(S(=O)(=O)NC2(C(F)(F)F)NC(=O)N(C3CCCCC3)C2=O)cc1 (stereo not given),10,-,-,-
COC(=O)c1sc(N)c(C(=O)OC)c1COC(=O)c1c(C)noc1C,-,46,46,-
COc1cc(C2N(C)C(=O)c3ccccc3N2C)ccc1O (stereo not given),9.5,-,-,-
CC(=O)N(C)c1ccc(NC(=S)Nc2cccc3ccccc23)cc1,14,-,-,-
COc1ccc(S(=O)(=O)N2CCN(C(=O)CCCN3C(=O)NC4(CCCC4)C3=O)CC2)cc1,-,-,-,-
CC(C)NCC(O)COc1ccc(Br)cc1 (stereo not given),12,-,-,-
C/C(=N/NS(=O)(=O)c1ccc(C)cc1)c1ccc2c(c1)OCO2,-,-,-,-
O=C(Cn1cnc([N+](=O)[O-])c1)c1ccc(Cl)cc1,-,-,-,-
COc1cc(OC)cc(C(=O)OCC(=O)c2ccc(S(=O)(=O)N3CCCCC3)cc2)c1,-,-,-,-
CCOC(=O)c1c(C)[nH]c(O)c1C=Nc1ccc(C(F)(F)F)cc1,-,-,-,-
CC(=O)NCCNC(=O)c1ccc(Cn2c(=O)[nH]c3ccsc3c2=O)cc1,-,-,-,-
COc1ccc(NC(=O)C2CCCNC2)cc1OCC(C)C (stereo not given),-,-,-,-
Cc1cc(C)n2nc(C(=O)OCC(=O)Nc3ccc(C)c(S(=O)(=O)N(C)C)c3)nc2n1,-,-,-,-
Cc1ccc(S(=O)(=O)Nc2cccc3ncccc23)s1,-,-,44,-
CC1(CCC(=O)O)C(=O)CCC2C1CCC1(C)C2CCC1(C)O (stereo not given),-,-,-,-
Cc1ccc(S(=O)(=O)CCC(=O)N2CCN(c3ccc([N+](=O)[O-])cc3)CC2)cc1,-,-,-,-
CC1(C)Oc2c(ccc(O)c2CN2CCOCC2)C2=C1CCCC2,-,-,-,-
CC(=O)c1cccc(NC(=O)NCc2cccs2)c1,11,-,-,-
O=C1Nc2ccccc2C1(c1ccccc1)c1ccccc1,39,-,-,29
COc1ccc(NC(=O)c2cc(-c3cc(C)cc(C)c3O)n[nH]2)cc1Cl,11,-,-,-
CCOc1ccc(Nc2nc(N)nc(CCl)n2)cc1,90,-,-,68
CCN(c1ccccc1)S(=O)(=O)c1ccc(C(=O)N(CCCN(C)C)c2nc3cc4c(cc3s2)OCO4)cc1,-,-,-,32
CCOC(=O)/C=C1/SCC(=O)N1CC(=O)NC12CC3CC(CC(C3)C1)C2,10.0,-,-,-
SMILES,HTR5A ag ctr,HTR5A inv ctr,MOR-DOR inv ag,OPRM1-OPRD1 ag
COc1cccc(NC(=O)CCS(=O)(=O)c2ccc(Br)cc2)c1,-,-,-,-
COc1ccc(N2CCN(C(=O)c3ccc(CNS(=O)(=O)c4ccc(C)cc4)cc3)CC2)cc1,-,-,-,-
N#C/C(=C(/O)c1ccco1)c1nc2ccccc2[nH]1,11,-,-,-
COC(=O)C1=C(C)N(Cc2ccccc2)C(=NCc2ccccc2)N[C@H]1c1cccc(C(F)(F)F)c1,13,-,-,-
COc1ccccc1-n1c(=S)sc2c(=O)n(Cc3ccco3)c(SC)nc21,10,-,-,-
CC(C)(OC(=O)c1ccc(C#N)cc1)c1cc2ccccc2c(=O)o1,-,-,-,-
CC(=O)N1N=C(c2cccs2)CC1c1cccc([N+](=O)[O-])c1 (stereo not given),-,32.6,38.2,-
Cc1cccc(N2CCN(C(=O)C3CCC(=O)N(C4CC4)C3)CC2)c1C (stereo not given),-,-,-,-
CN(C(=O)Cn1nc(Cl)ccc1=O)C1CCCN(Cc2ccccc2F)C1 (stereo not given),-,-,-,-
O=C(Nc1ccc([N+](=O)[O-])cc1)NN1CCCCCC1,-,-,-,-
COc1ccc(Oc2ccc3c(C(F)(F)F)cc(C(F)(F)F)nc3n2)cc1,-,-,-,-
CCCCNC(=O)O[C@@H]1C[C@H]2CCCC(=O)N3CC[C@@H](C1)[C@@H]23,-,-,-,-
CCN(CC)S(=O)(=O)c1ccc(C(=O)OCCN2C(=O)c3cccc4c(N5CCOCC5)ccc(c34)C2=O)cc1,-,-,-,-
CCC(C)Sc1ccc(-c2nc3ccc(C)cn3c2NCc2ccccc2)cc1OC (stereo not given),11,-,-,-
Cc1nn(-c2ccccc2)c(Cl)c1CN(C(=O)CCl)c1ccc(Cl)cc1,50,-,-,67
Cc1cc2cc(C)c(NCCNC(=O)c3cccs3)nc2cc1C,-,-,-,-
COc1ccccc1N=C(C)C1=C(O)CC(c2ccccc2)CC1=O (stereo not given),8.9,-,-,-
CCn1c(C)nc2cc(C(=O)NNC(=O)CN(C)S(=O)(=O)c3ccc(NC(C)=O)cc3)ccc21,-,-,-,-
C/C(=N/NS(=O)(=O)c1ccc(C)cc1)c1c[nH]c2ccccc12,11,-,-,-
O=S(=O)(c1ccc2nc(-c3ccccc3)[nH]c2c1)N1CCN(c2ccc(Cl)cc2)CC1,10,-,-,-
CCOC(=O)C1(CC2CCCCO2)CCN(Cc2nccn2-c2cccc(C)c2)CC1 (stereo not given),-,-,-,-
COc1cccc(/C=C/c2nc(C#N)c(NCC(C)C)o2)c1,12,-,-,-
CCCOc1ccc(C(=O)NCC(c2cccs2)N(C)C)cc1OC (stereo not given),-,-,-,-
CC(=O)Nc1sc2c(c1C(c1cccs1)N1CCOCC1)CCCC2 (stereo not given),13,-,-,-
Cc1c(Nc2cc(Cl)c3nonc3c2[N+](=O)[O-])c(=O)n(-c2ccccc2)n1C,-,33,46,-
SMILES,HTR5A ag ctr,HTR5A inv ctr,MOR-DOR inv ag,OPRM1-OPRD1 ag
Cc1cc2c(cc1S(=O)(=O)NCc1ccccc1Cl)OCCN2C,-,-,-,-
COC(=O)CN1C(=O)[C@H]2[C@@H](/C=C/c3ccccc3)N3C(=O)CN(Cc4ccccc4)C(=O)[C@@]3(C)[C@H]2C1=O,-,-,-,-
Cc1ccc(S(=O)(=O)c2c(C)nn(C(C)(C)C)c2OC(=O)c2ccco2)cc1,12,-,-,-
Cc1ccc(COC(=O)CN2C(=O)NC3(CCCCC3C)C2=O)cc1 (stereo not given),-,-,-,-
CCC(C)Sc1cc(-c2nc3ccc(C)cn3c2NCc2ccccc2)ccc1OC (stereo not given),16,-,-,21
CCCCNC(=S)NNC(=O)CCn1nc(C)c(Br)c1C,-,49,76,-
